Records with an inconclusive call do not appear. Active and inactive are the calls of the source. The call rests on the fitted dose curve; in most records, active means well fitted inhibition curve with a large enough effect; inconclusive means small, poorly fitted or top-dose-only effect; inactive means flat fitted curve, though single readings scatter.
biological target: Calcium and integrin-binding protein 1 (Homo sapiens) (UniProt Q99828); assay: Primary qHTS for Identification of Calcium Integrin Binding Protein 1 (CIB1) Competitor (AID 1508620); conditions: CIB1-GST / FITC-alphaIIb peptide fluorescence polarization; series mostly up to 114 µM; activity change, negative = inhibition: at the top concentration; on activity change, negative = inhibition: top concentration of the series differs between compounds
Sequence (Q99828 whole entry, looked up): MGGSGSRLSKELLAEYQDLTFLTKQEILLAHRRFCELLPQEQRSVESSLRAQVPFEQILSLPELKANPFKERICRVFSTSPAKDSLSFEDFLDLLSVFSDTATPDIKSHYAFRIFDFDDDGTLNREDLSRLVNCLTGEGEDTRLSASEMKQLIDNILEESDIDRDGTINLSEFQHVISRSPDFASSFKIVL
Summary of the method: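 Fluorescence polarization competition: GST-tagged CIB1 (1 uM final) preincubated with compound 15 min at room temperature, then FITC-labelled alphaIIb peptide (100 nM final) added. After 15 min at room temperature, polarization read at Ex 480/Em 540.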
On the % scale 0 is the no-effect control and ±100 the full control effect; potency means the concentration at half of the fitted maximal effect.

Row | Structure (SMILES) | activity change, negative = inhibition | Potency
1 | CCOc1ccccc1-c1nnc2n1N=C(c1ccccc1OC)CS2 | 1.6% (inactive) | 
2 | Clc1ccccc1-c1nc(NCc2ccc(-c3cccnc3)cc2)c2ccccc2n1 | -2.98% (inactive) | 
3 | NC(=O)C1CCN(c2ncc(-c3ccc(Br)cc3)s2)CC1 | -4.62% (inactive) | 
4 | N#Cc1nc(Nc2cc(F)cc(Cl)c2)nc(NC2CCCC2)n1 | 5.14% (inactive) | 
5 | O=S(=O)(NCCCCCCNS(=O)(=O)c1c(F)cccc1F)c1ccc2c(c1)OCCO2 | -0.125% (inactive) | 
6 | COc1cccc(CNc2ccc(S(=O)(=O)Nc3nc4c(C)cccc4s3)cc2)c1O | -19.2% (inactive) | 
7 | COc1cc(F)c(S(=O)(=O)N2CCN(S(=O)(=O)c3cccs3)CC2)c(F)c1 | -0.892% (inactive) | 
8 | O=C(NC1CCCc2c1cnn2-c1ccc(F)cc1F)c1cccc(=O)[nH]1 (stereo not given) | -0.0994% (inactive) | 
9 | O=C(NCc1nnc(C(=O)Nc2ccc(C(F)(F)F)cc2Cl)o1)c1ccccc1 | 2.6% (inactive) | 
10 | Fc1ccc(-c2c(P(=S)(c3ccccc3)c3ccccc3)n3ccccc3[n+]2C/C=C/c2ccccc2)cc1 | -9.61% (inactive) | 
11 | Cc1cc2c(s1)c1c(n2C)C(=O)N(Cc2ccccc2F)C1 | -7.44% (inactive) | 
12 | Cc1ccc(OCCn2c(CCNC(=O)c3ccccc3F)nc3ccccc32)cc1 | 5.6% (inactive) | 
13 | Cc1cc(C)nc(NC(=S)N2CCN(c3cccc4cnccc34)CC2)c1 | -9.88% (inactive) | 
14 | N#Cc1nc(Nc2ccc(Br)cc2)nc(NC2CCCC2)n1 | 8.95% (inactive) | 
15 | Cc1ccc(CNc2ccc(N3CCOCC3)cc2)cc1 | -2.76% (inactive) | 
16 | O=C(NCc1cccnc1)C1CCN(S(=O)(=O)c2cccs2)CC1 | 6.96% (inactive) | 
17 | O=C(CNC(=O)c1ccc2ccccc2c1)OC(C(=O)Nc1cc(C(F)(F)F)ccc1Cl)c1ccccc1 (stereo not given) | 3.94% (inactive) | 
18 | Cc1cc(C)nc(NC(=S)N2CCN(c3ccc4nsnc4c3)CC2)c1 |  | 50.1 µM (active)
19 | CCOC(=O)c1ccoc1-c1ccc2ncnc(NCc3ncc[nH]3)c2c1 | -1.65% (inactive) | 
20 | CCn1c2cc(C)sc2c2cnn(Cc3ccccc3F)c(=O)c21 | -2.69% (inactive) | 

Row | Structure (SMILES) | activity change, negative = inhibition | Potency
21 | Cc1cc(C(=O)Nc2ccc(NC(=O)Cc3ccc(Cl)c(Cl)c3)cc2)no1 | 5.17% (inactive) | 
22 | COc1ccc(C2c3c(N)nc(Cc4ccccc4)nc3Oc3ccc4ccccc4c32)cc1OC (stereo not given) | 5.34% (inactive) | 
23 | COc1cccc(CNc2ccc(S(=O)(=O)Nc3nccs3)cc2)c1O | -18.2% (inactive) | 
24 | Cc1c(Cl)cccc1NS(=O)(=O)c1cc2c(cc1Cl)CCC(=O)N2 | 2.2% (inactive) | 
25 | O=C(O)c1ccc(CSc2nnc(-c3cccc(S(=O)(=O)NC4CCCC4)c3)n2-c2ccc(F)cc2)cc1 | 1.49% (inactive) | 
26 | CC(C)c1ccccc1SC1=NS(=O)(=O)c2ccccc21 | -15.4% (inactive) | 
27 | Cn1c2cc(C=O)sc2c2cnn(Cc3ccccc3F)c(=O)c21 | 2.22% (inactive) | 
28 | Cc1ccc(Nc2nc(C#N)nc(NC3CCCC3)n2)cc1 | 3.33% (inactive) | 
29 | Cc1ccc(OCCn2c(CCNC(=O)c3ccc(C(F)(F)F)cc3)nc3ccccc32)cc1 | -1.97% (inactive) | 
30 | Oc1ccc(CCc2ccccc2)c2cccnc12 | -7.25% (inactive) | 
31 | Cc1ccc(-c2nnc(NC(=O)Nc3ccc4ccccc4c3)s2)cc1 | 4.64% (inactive) | 
32 | CC(=O)N[C@H](C(=O)N[C@@H](C)C(=O)N[C@H](C#N)CC(=O)O)C(C)C | 3.24% (inactive) | 
33 | CC(C)c1ccccc1-c1ncc(F)c(NC(C)(C)c2ccc(-c3cccnc3)cc2)n1 | -2.26% (inactive) | 
34 | Cc1cccc(-n2cnc3cc(C(=O)N4CCCC(c5ccccc5)C4)ccc32)c1 (stereo not given) | 3.59% (inactive) | 
35 | CC(C)CC(OC(=O)CNC(=O)c1ccccc1)C(=O)Nc1cc(C(F)(F)F)ccc1Cl (stereo not given) | 0.0086% (inactive) | 
36 | Cc1c(C(=O)OCC2CC2)[nH]c2c1C(=O)CC(c1ccco1)C2 (stereo not given) | -14.1% (inactive) | 
37 | Cc1ccc(CNc2ccc(N3CCNCC3=O)cc2)cc1 | 2.31% (inactive) | 
38 | CCC(=O)C1CCCN(C(=O)CC(c2ccc3c(c2)OCO3)c2c(O)cc(OC)cc2OC)C1 (stereo not given) | -4.91% [at 228 µM] (inactive) | 
39 | Cc1cc(-c2nnc3n2CCCCC3)c(C)n1-c1ccc([N+](=O)[O-])cc1 | -8.18% (inactive) | 
40 | COc1cccc(C2c3c(ncn(-c4ccc(NC(C)=O)cc4)c3=N)Oc3ccc4ccccc4c32)c1 (stereo not given) | 8.37% (inactive) | 

Source: PubChem BioAssay (NCATS)
